Reference: PubChem BioAssay AID539 (SRMLSC, 2006)
Hit rate of the full screen: of about 65,000 compounds, about 320 (0.49%) were called active.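 How the source made its calls: active means top-ranked compounds by inhibition in the single 10 µM screen, taking a fixed number of the strongest; inactive means the rest, inconclusive results apart.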 What follows is part of a selection rich in actives, with near analogues and random picks from the rest.

Test system: phosphomevalonate kinase (Streptococcus pneumoniae D39)
Assay: phosphomevalonate kinase enzyme inhibition – biochemical, mevalonate pathway, pilot trial included, primary screen (AID 539);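 further: 0% = full reaction with DMSO carrier and 100% = background rate without enzyme reaction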
Details: purified PMK, PK/LDH-coupled NADH absorbance 340 nm, at 10 µM, stronger effect = higher value
[1] = measured here: pilot screen replicates

Compound | inhibition | inhibition [1] [%]
O=C(NCCCN1CCCCCC1)C1CC(=O)N(C2CCCC2)C1 (stereo unspecified) | 12% (inactive) | –
O=C(Cn1nc(Cc2cccnc2)c2ccccc2c1=O)NCC1COc2ccccc2O1 (stereo unspecified) | 7% (inactive) | –
Cc1ccccc1CN1CCN(C(=O)c2cccc(F)c2)CC1 | 0% (inactive) | 2
Cc1nn2c3cc(N4CCOCC4)ccc3nc2c2ccccc12 | 0% (inactive) | –
CC(C)C(NC(=O)c1cccc(S(=O)(=O)N2CCOCC2)c1)C(=O)NCCc1ccccn1 (stereo unspecified) | 11% (inactive) | –
COc1ccccc1NC(=O)CN1CCN(S(=O)(=O)c2ccc(Br)cc2)CC1 | 5% (inactive) | –
N=c1c2c3c(sc2ncn1N)CCCCC3 | 17% (inactive) | –
COc1ccc(CCn2nnnc2C(c2ccccc2)N2CCN(C)CC2)cc1OC (stereo unspecified) | 18% (inactive) | –
Fc1ccc2nc(Nc3nc4c(s3)CCCC4)sc2c1 | 8% (inactive) | –
COc1ccc2[nH]c3ccc(OC)cc3c2c1 | 6% (inactive) | –
CCCCNc1nc2c(c(=O)n(C)c(=O)n2C)n1Cc1cccc(OC)c1 | 0% (inactive) | –
CCOc1ccc2[nH]c(=O)c(CN(CCCO)C(C)=O)cc2c1 | 20% (inactive) | –
CCc1nnc(NC(=O)CSc2nnc(COc3ccc(C#N)cc3)n2-c2ccccc2)s1 | 4% (inactive) | –
CCN(CC)S(=O)(=O)c1cccc(C(=O)NCC(=O)OCC(=O)NCc2ccccc2)c1 | 0% (inactive) | –
O=C1CSC(=O)N1CCOCCN1C(=O)CSC1=O | 8% (inactive) | –
Cc1ccccc1C(=O)Nc1cccc(-c2nnc(SCC(=O)O)n2C)c1 | 7% (inactive) | –
Cn1c(=O)oc2cc(S(=O)(=O)N3CCC(C(=O)Nc4ccc(OC(F)(F)F)cc4)CC3)ccc21 | 14% (inactive) | 2
CCn1ncc(Br)c1C(=O)Nc1cc(C)ccc1F | 6% (inactive) | –
COCCNC(=O)C(C#N)c1nc2ccccc2nc1N1CCN(Cc2ccc3c(c2)OCO3)CC1 (stereo unspecified) | 2% (inactive) | –
COc1ccc(S(=O)(=O)N2CCC(C(=O)N3CCOCC3)CC2)cc1OC | 8% (inactive) | –
Cc1nc2nc[nH]n2c(=O)c1NC(=O)c1cccc(OCC(C)C)c1 | 12% (inactive) | –

Compound | inhibition | inhibition [1] [%]
CCOC(=O)c1nnn(-c2nc(OC)nc(N(C)C)n2)c1-c1ccccc1 | 17% (inactive) | –
CCOC(=O)c1cccc(NC(=O)CN(c2ccc(C)cc2)S(=O)(=O)c2c(C)noc2C)c1 | 13% (inactive) | –
Cc1ccc(C(=O)NC2CC(C)(C)NC(C)(C)C2)c(C)c1 | 1% (inactive) | –
Clc1ccc(Cn2ncc3c(NCc4cccnc4)ncnc32)cc1 | 9% (inactive) | 1.5
Cc1cc(NC(=O)Cn2nc(C(F)(F)F)c3c2CCCC3)no1 | 3% (inactive) | –
O=C(CSc1nnnn1-c1ccc2c(c1)CCC2)Nc1ccc2c(c1)OCCO2 | 0% (inactive) | –
C=CCn1c(C)cc(C(=O)CN2C(=O)c3ccccc3C2=O)c1C | 13% (inactive) | –
COc1ccc(OC)c2c1sc(=NC(=O)CN1C(=O)CCC1=O)n2C | 12% (inactive) | –
Nc1c(C(=O)NCc2ccccc2)nnn1Cc1cccc(Cl)c1 | 0% (inactive) | –
CCOC(=O)CSc1nc2c(c(=O)n(Cc3ccccc3Cl)c(=O)n2C)n1C | 5% (inactive) | –
CC1CCCCC1NC(=O)CCS(=O)(=O)c1cccc2nonc12 (stereo unspecified) | 0% (inactive) | –
COc1ccccc1NC(=O)C1=C(C)Nc2ncnn2C1c1ccc(C)o1 (stereo unspecified) | 3% (inactive) | 2.5
CCOC(=O)C1CCN(C(=O)C2CCN(S(=O)(=O)c3c(C)noc3C)CC2)CC1 | 11% (inactive) | –
Cn1c(=O)[nH]c(=O)c2c1nc(Br)n2CCCCSc1nc2ccccc2o1 | 8% (inactive) | –
COC(=O)CSc1nc(C2CC2)nc2ccccc12 | 15% (inactive) | –
Cc1ccc(S(=O)(=O)N2CCN(C(=O)CCC(=O)NC3CCCc4ccccc43)CC2)cc1 (stereo unspecified) | 21% (inactive) | –
COc1cc(C2C(C(=O)c3sc(C)nc3C)=C(O)C(=O)N2CCN(C)C)cc(OC)c1OC (stereo unspecified) | 17% (inactive) | –
CC(=O)N1CCN(C(=O)Nc2cccc(C(F)(F)F)c2)CC1 | 17% (inactive) | –
Cc1ccc(-c2ccc(=O)n(CC(=O)NCCCN3CCCCC3)n2)cc1 | 18% (inactive) | –
COc1ccccc1N1CCN(c2nc3ccccc3n3nnnc23)CC1 | 7% (inactive) | –
COc1ccccc1NC(=O)C1=C(C)NC2=C(C(=O)CCC2)C1c1ccc(C)o1 (stereo unspecified) | 26% (active) | –

Compound | inhibition | inhibition [1] [%]
CCOC(=O)Cc1csc(NC(=O)C(C)(C)C)n1 | 4% (inactive) | –
Cc1ccc(S(=O)(=O)N2CCOCC2)cc1C(=O)NCc1ccc(F)cc1 | 8% (inactive) | –
NC(=O)C1CCN(C(=O)c2ccc(C(F)(F)F)cc2)CC1 | 12% (inactive) | –
CCOC(=O)c1[nH]c2ccc(OC)cc2c1NC(=O)CCN1CCN(Cc2ccccc2)CC1 | 6% (inactive) | –
CCC(=O)c1ccc(OCC(O)CN2CCN(c3cccc(C(F)(F)F)c3)CC2)cc1 (stereo unspecified) | 0% (inactive) | –
c1cnc(NC2C3CC4CC(C3)CC2C4)nc1 (stereo unspecified) | 7% (inactive) | –
O=C(Nc1cccc2c1CCCC2)C1CCN(C(=O)NC2CCCCC2)CC1 | 13% (inactive) | –
O=C(O)CCN1C(=O)CC2(CCCCC2)C1=O | 12% (inactive) | –
N#Cc1ccccc1-n1c(N)c(C(=O)N2CCCC2)sc1=S | 4% (inactive) | –
c1ccc(CCN2CN=C(Nc3nc4ccccc4o3)NC2)cc1 | 7% (inactive) | –
Fc1c(F)c(C(F)(F)F)c(F)c(F)c1N1CCN(c2ccc3nnc(C(F)(F)F)n3n2)CC1 | 0% (inactive) | –
CC1CCc2c(sc(NC(=O)c3ccc(Cn4cc(Br)cn4)o3)c2C(N)=O)C1 (stereo unspecified) | 0% (inactive) | –
COC(=O)CCSc1nccn1Cc1ccccc1 | 0% (inactive) | –
CCC(C)n1[nH]c(=O)cc1N (stereo unspecified) | 5% (inactive) | –
CCOc1cc2[nH]c(=S)n(CCCN3CCCC3=O)c(=O)c2cc1OCC | 14% (inactive) | –
CC(=O)C1C(c2ccc(Cl)cc2)NC(=O)NC1(O)C(F)(F)F (stereo unspecified) | 7% (inactive) | –
COc1ccc(C2C(C(=O)Nc3ccccc3OC)=C(C)Nc3nnnn32)c(OC)c1 (stereo unspecified) | 8% (inactive) | –
Cc1ccccc1-n1nnc2c(=O)oc3ccccc3c21 | 10% (inactive) | 4
CCC1CCCCN1CCNC(=O)c1[nH]c(C)c(C(C)=O)c1C (stereo unspecified) | 1% (inactive) | –
